From the supplement of paper PMC10849652
The full data set covers some 8,800 targets. This sample favours those with a hit. About 0.5% of all pairs of compound and target were hits. Unmarked numbers belong to inactive results.

Columns and labels:
Experiment in all cases: log2 fold change, soluble protein after heating vs DMSO (PISA); higher = thermal stabilisation; K562 lysate, 10 uM; active = over 0.2 and 3.5 SD of the protein, either way, in both replicates (recomputed)
[1] = compound: NCC(=O)Nc1ccc(-n2nc(C(F)(F)F)cc2-c2ccc3c(ccc4ccccc43)c2)cc1
In short: (§1)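 Following dounce homogenisation of K562 pellets in PBS pH 7.4 with 1 mM MgCl2, crude extract at 1 mg/mL protein was incubated for 30 min with 10 μM compound. Aliquots were then heated for 3 min over 48°C-58°C and pooled, NP-40 was added to 0.5% at 4°C, and soluble protein was recovered as the supernatant at 21,000xg for 90 min. Channel-sum-equalised TMTpro 16plex LC-MS/MS quantified this protein. Each value, from duplicates, is a log-two fold change in thermal stability relative to solvent controls.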

vorinostat = compound: O=C(CCCCCCC(=O)Nc1ccccc1)NO [vorinostat]
In short: as §1

silmitasertib = compound: O=C(O)c1ccc2c(c1)nc(Nc1cccc(Cl)c1)c1ccncc12 [silmitasertib]
In short: as §1

[2] = compound: O=C1NC(=O)C(c2cnc3ccccn23)=C1c1cn2c3c(cc(F)cc13)CN(C(=O)N1CCCCC1)CC2
In short: as §1

entospletinib = compound: c1cn2cc(-c3ccc4cn[nH]c4c3)nc(Nc3ccc(N4CCOCC4)cc3)c2n1 [entospletinib]
In short: as §1

Chain of UniProt P04083 (P04083 whole entry, looked up): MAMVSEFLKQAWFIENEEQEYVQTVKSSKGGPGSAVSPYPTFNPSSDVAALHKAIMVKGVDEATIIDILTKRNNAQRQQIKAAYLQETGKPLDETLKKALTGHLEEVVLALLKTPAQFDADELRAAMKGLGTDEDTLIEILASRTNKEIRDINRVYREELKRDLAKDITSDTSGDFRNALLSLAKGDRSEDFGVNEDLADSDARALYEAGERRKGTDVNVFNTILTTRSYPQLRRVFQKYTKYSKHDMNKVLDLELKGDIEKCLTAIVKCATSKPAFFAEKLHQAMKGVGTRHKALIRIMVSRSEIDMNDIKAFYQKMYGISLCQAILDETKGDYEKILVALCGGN
Chain of UniProt Q9NUQ8 (Q9NUQ8 whole entry, looked up): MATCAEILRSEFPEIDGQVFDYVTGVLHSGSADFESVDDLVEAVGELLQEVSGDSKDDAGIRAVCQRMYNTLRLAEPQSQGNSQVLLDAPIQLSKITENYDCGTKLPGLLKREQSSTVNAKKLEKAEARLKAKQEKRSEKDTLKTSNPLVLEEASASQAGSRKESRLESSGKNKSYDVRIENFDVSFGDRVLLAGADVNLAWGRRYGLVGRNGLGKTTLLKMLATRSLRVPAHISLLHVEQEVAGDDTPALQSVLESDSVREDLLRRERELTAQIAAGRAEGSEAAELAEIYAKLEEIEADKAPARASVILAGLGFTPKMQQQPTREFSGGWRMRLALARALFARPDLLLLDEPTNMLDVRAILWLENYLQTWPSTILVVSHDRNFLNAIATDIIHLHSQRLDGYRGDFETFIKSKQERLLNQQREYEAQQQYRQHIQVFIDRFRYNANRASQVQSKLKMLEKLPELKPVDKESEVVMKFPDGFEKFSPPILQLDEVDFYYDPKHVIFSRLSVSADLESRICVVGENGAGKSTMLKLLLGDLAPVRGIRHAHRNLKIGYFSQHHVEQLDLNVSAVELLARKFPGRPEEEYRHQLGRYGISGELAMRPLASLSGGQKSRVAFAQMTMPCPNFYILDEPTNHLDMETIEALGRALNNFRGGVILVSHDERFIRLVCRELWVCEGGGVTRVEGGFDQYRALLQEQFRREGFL
Chain of UniProt Q92974 (Q92974 whole entry, looked up): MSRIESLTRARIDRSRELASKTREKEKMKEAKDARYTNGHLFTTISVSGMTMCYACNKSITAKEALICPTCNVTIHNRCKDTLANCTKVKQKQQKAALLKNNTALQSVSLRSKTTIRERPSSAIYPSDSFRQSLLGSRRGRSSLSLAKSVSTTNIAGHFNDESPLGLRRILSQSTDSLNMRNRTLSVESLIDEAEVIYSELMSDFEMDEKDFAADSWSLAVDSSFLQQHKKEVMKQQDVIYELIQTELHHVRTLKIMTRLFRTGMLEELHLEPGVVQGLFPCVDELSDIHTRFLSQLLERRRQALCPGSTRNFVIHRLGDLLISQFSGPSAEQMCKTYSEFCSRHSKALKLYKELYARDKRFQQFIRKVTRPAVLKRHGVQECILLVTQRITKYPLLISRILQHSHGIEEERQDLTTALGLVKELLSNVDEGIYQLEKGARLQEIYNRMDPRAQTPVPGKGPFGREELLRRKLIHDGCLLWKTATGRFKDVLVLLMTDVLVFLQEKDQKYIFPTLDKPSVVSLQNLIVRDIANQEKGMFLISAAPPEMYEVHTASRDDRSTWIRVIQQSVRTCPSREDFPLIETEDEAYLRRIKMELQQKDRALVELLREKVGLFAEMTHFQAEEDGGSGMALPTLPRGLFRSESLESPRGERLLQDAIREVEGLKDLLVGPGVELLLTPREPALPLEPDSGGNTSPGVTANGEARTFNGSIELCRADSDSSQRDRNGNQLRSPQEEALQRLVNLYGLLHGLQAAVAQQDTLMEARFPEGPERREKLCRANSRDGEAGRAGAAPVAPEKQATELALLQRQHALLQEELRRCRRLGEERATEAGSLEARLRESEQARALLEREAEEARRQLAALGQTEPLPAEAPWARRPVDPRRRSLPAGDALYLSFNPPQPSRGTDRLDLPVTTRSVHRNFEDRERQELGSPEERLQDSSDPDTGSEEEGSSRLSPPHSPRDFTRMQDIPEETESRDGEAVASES
Chain of UniProt P00568 (P00568 whole entry, looked up): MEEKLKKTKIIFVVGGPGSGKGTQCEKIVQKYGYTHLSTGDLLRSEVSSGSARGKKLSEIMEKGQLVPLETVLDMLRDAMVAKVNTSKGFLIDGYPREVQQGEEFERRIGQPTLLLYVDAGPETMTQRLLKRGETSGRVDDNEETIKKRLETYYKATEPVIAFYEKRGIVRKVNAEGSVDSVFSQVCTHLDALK
Chain of UniProt Q562R1 (Q562R1 whole entry, looked up): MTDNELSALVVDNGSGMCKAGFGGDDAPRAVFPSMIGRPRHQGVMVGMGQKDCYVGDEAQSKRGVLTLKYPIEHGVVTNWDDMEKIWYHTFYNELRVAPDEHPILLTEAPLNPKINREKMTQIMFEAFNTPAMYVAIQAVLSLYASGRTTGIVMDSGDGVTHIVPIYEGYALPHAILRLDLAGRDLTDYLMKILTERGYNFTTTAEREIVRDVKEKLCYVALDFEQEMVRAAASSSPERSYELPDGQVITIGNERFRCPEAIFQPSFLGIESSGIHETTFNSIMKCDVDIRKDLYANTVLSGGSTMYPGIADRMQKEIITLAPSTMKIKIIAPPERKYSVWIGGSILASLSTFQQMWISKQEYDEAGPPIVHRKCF
Chain of UniProt Q9NWX5 (Q9NWX5 whole entry, looked up): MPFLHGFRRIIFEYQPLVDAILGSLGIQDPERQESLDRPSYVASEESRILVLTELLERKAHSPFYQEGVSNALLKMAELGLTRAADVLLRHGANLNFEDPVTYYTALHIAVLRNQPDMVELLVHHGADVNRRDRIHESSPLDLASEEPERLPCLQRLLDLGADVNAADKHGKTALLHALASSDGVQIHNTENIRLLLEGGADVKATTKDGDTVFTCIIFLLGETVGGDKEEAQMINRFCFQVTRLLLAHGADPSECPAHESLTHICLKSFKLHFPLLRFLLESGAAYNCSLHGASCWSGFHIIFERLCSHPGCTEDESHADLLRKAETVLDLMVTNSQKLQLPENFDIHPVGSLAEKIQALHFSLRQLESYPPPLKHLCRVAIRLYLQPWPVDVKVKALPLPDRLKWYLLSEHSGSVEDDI
Chain of UniProt P52895 (P52895 whole entry, looked up): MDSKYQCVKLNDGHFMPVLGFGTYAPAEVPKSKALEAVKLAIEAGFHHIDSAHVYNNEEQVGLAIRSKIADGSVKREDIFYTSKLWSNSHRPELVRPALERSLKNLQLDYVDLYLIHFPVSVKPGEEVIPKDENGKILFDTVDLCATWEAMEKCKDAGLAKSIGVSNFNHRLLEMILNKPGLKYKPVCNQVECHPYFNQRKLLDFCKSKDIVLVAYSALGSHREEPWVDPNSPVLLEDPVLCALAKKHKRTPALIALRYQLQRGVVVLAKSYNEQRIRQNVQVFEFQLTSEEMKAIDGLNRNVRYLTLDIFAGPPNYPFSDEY
Chain of UniProt Q9UJX3 (Q9UJX3 whole entry, looked up): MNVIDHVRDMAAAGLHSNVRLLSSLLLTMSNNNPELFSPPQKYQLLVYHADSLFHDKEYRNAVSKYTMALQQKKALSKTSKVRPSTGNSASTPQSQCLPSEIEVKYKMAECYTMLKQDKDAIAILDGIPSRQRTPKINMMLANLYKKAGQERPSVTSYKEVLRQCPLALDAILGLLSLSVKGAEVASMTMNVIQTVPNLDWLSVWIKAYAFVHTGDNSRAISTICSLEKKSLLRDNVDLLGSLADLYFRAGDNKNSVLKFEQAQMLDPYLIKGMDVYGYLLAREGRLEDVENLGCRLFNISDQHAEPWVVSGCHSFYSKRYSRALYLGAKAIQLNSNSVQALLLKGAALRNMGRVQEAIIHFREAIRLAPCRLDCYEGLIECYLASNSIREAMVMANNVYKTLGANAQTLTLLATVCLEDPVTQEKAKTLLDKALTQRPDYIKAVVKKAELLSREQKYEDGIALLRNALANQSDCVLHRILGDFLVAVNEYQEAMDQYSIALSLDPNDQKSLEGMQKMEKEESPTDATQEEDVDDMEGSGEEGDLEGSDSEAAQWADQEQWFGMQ

Row | Target | log2 fold change [1] | log2 fold change (vorinostat) | log2 fold change (silmitasertib) | log2 fold change [2] | log2 fold change (entospletinib)
1 | AK1 (UniProt P00568) | 0.005 | 0.075 | 0.001 | -0.001 | 0.022
2 | ARHGEF2 (UniProt Q92974) | 0.042 | -0.248 (active) | -0.029 | 0.007 | 0
3 | ASB6 (UniProt Q9NWX5) | 0.116 | -0.005 | -0.057 | -0.019 | 0.074
4 | ABCF3 (UniProt Q9NUQ8) | 0.026 | -0.439 (active) | 0.033 | -0.004 | -0.013
5 | ANXA1 (UniProt P04083) | -0.013 | -0.255 (active) | -0.007 | -0.031 | 0.011
6 | AKR1B1 (UniProt P15121) | -0.018 | 0.24 (active) | -0.004 | -0.026 | -0.065
7 | ANAPC7 (UniProt Q9UJX3) | -0.035 | -0.218 (active) | 0.023 | 0.007 | 0.046
8 | AKR1C2 (UniProt P52895) | -0.008 | 0.504 (active) | -0.011 | 0.052 | -0.014
9 | ACTBL2 (UniProt Q562R1) | -0.116 | -0.154 | 0.039 | 0.019 | -0.083
